PubChem BioAssay (NCI)
Compounds without any hit were thinned out: in the full panel of roughly 83,000, 20% have a hit.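 Assay: single dose, 48 h. Readout: percent growth (0 = no net growth; negative = cell death). Active: <10.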 Values without a mark were called inactive. Activity calls are given as the source filed them.

Legend:
Assay in all cases: NCI-60 one-dose screen, 48 h (100 = growth as untreated, 0 = no growth, -100 = all killed)
Details in all cases: 10 µM unless noted
[1] = tested on: HCT-15 colon
[2] = tested on: HT29 colon
[3] = tested on: SNB-75 CNS
[4] = tested on: SNB-19 CNS
[5] = tested on: U251 CNS
[6] = tested on: PC-3 prostate
[7] = tested on: SK-MEL-5 melanoma
[8] = tested on: UACC-62 melanoma
[9] = tested on: LOX IMVI melanoma
[10] = tested on: SK-MEL-28 melanoma
[11] = tested on: SK-MEL-2 melanoma
[12] = tested on: EKVX NSCLC
[13] = tested on: SN12C renal
[14] = tested on: UO-31 renal
[15] = tested on: TK-10 renal
[16] = tested on: ACHN renal
[17] = tested on: CAKI-1 renal
[18] = tested on: A498 renal
[19] = tested on: CCRF-CEM leukemia
[20] = tested on: MOLT-4 leukemia

Row | SMILES | growth [1] | growth [2] | growth [3] | growth [4] | growth [5] | growth [6] | growth [7] | growth [8] | growth [9] | growth [10] | growth [11] | growth [12] | growth [13] | growth [14] | growth [15] | growth [16] | growth [17] | growth [18] | growth [19] | growth [20]
1 | O=C(O)COc1ccc(F)cc1 | 104% | 93.8% | 99.8% | 99.8% | 102% | 96.2% | 102% | 102% | 99% | 116% | 99.6% | 103% | 98.1% | 91.6% | 91.4% | 111% | 94.7% | 97.4% | 104% | 101%
2 | Cc1ccc2c(n1)C[C@H](C(C)(C)O)CC[C@H]2C | 99.4% | 107% | 91.8% | 91.8% | 94.4% | 104% | 98.9% | 94.4% | 101% | 106% | 99.9% | 92.4% | 98.4% | 90.6% | 97.5% | 102% | 92.8% | 98.1% | 106% | 103%
3 | C=C(C)[C@@H]1CC[C@]2(C(=O)NC(C)=O)CC[C@]3(C)[C@H](CC[C@@H]4[C@@]5(C)CCCNC(C)(C)[C@@H]5CC[C@]43C)[C@@H]12 | -33.2% (active) | -5.24% (active) | 52% | 58.3% | -41.6% (active) | 27.4% | -94.5% (active) | 81.6% | -81.8% (active) | -88.4% (active) | -34.6% (active) | 68.8% | 22.2% | 49.7% | 10.6% | -30.1% (active) | 71.8% | 88.6% | 1.24% (active) | -13.1% (active)
4 | Cc1nc2cccc(NCc3ccc(C(=O)NO)cc3)c2c(=O)n1-c1ccccc1 | 31.3% | 26.4% | 42.6% | 40.8% | -16.7% (active) | 27% | 8.27% (active) | -17.7% (active) | 26.6% | 35.7% | 61.7% | 61.8% | 63.2% | 17% | 15.9% | 30.5% | 28% | 41.3% | 13.4% | 11.5%
5 | COC(=O)[C@H]1Cc2c([nH]c3ccccc23)[C@H](c2ccc3c(c2)OCO3)N1 | 100% | 106% | 74.8% | 96.4% | 96.8% | 93.2% | 101% | 88.1% | 93.6% | 108% | 113% | 95.5% | 100% | 80.2% | 96% | 98.4% | 82.3% | 97.5% | 96.4% | 100%
6 | O=C(/C=C/c1ccc(Cl)cc1)c1ccc(Nc2ccnc3cc(Cl)ccc23)cc1 | 56.1% | 30.6% | 92.5% | 99.7% | 52.7% | 70.9% | 53.3% | 92.8% | 83.3% | 104% | 54% | 136% | 97.1% | 65% | 111% | 109% | 76.3% | 108% | 3.01% (active) | 43.4%
7 | C=CCNc1ccc2c3c(cccc13)C(=O)N(CC=C)C2=O | 97.4% | 105% | 90.4% | 100% | 103% | 69.3% | 88.9% | 75.8% | 92% | 103% | 116% | 99.2% | 97.6% | 71.5% | 97.3% | 84.3% | 72.9% | 89.7% | 83% | 93.8%
8 | Cc1ccc(C2(C)NC(=O)N(CC(=O)Nc3cccc(C)c3)C2=O)cc1 (stereo not given) | 94.4% | 96.6% | 77.1% | 102% | 99.1% | 60.1% | 98.3% | 84% | 96.3% | 107% | 84.9% | 101% | 100% | 82% | 106% | 98.6% | 112% | 123% | 112% | 80.4%
9 | CC(=O)c1ccc(Nc2nccc(-c3ccc(Cl)cc3)n2)cc1 | 82.3% | 86.2% | 105% | 98% | 78.4% | 89.6% | 102% | 86.5% | 90.7% | 113% | 98.1% | 99.2% | 100% | 93.1% | 85.5% | 92.3% | 92.6% | 7.16% (active) | 84.4% | 83.8%
10 | COc1ccc(C2=NN(C=O)C(c3ccc(Oc4nc5c(c(=O)n(C)c(=O)n5C)n4C)c(OC)c3)C2)cc1 (stereo not given) | 88.9% | 71.8% | 94.1% | 69.1% | 90.1% | 78.4% | 59.8% | 88.5% | 68.2% | 97.8% | 100% | 91.8% | 53.8% | 74% | 104% | 84.8% | 75.2% | 85.5% | 80.5% | 66.7%
11 | Cc1ccc2c(c1)CC(O)CC1C(=O)N(CCO)CC(=O)N21 (stereo not given) | 106% | 96.1% | 83% | 102% | 95.4% | 96.8% | 104% | 97.3% | 96.2% | 102% | 86.2% | 104% | 100% | 95.8% | 88.6% | 104% | 92.6% | 99.4% | 104% | 92.2%
12 | COc1nc2ccccc2cc1/C=C1/C=C(c2ccccc2)NC1=O | 30.3% | 10% | 28.8% | 43.4% | 31% | 55.1% | 39.4% | 32.1% | 38.8% | 58.9% | 19% | 52.5% | 40.6% | 41.2% | 87.5% | 40.9% | 31.9% | 35.9% | 41.1% | 21.5%
13 | COc1ccc(S(=O)(=O)Oc2ccc(-c3sc4cc(OS(=O)(=O)c5ccc(OC)cc5)ccc4c3C(=O)c3ccc(OCCN4CCCCC4)cc3)cc2)cc1 | 101% | 92% | 70.9% | 103% | 99.7% | 106% | 101% | 101% | 101% | 103% | 119% | 97% | 99.9% | 80.7% | 95% | 101% | 94.1% | 105% | 97.7% | 89.3%
14 | CC(=O)O[C@H]1C[C@@]2(C)[C@@H](C[C@@H](O)[C@H]3[C@@]4(C)CC[C@H](N5CCCC5)[C@@H](C)[C@@H]4CC[C@@]32C)/C1=C(\CCC=C(C)C)C(=O)O | 94.5% | 103% | 97.7% | 99.6% | 99.5% | 92.8% | 96.2% | 94.9% | 97% | 92.9% | 100% | 94% | 98.4% | 81.2% | 95.1% | 102% | 91.6% | 104% | 42.8% | -57.9% (active)
15 | CC/C(=C(/c1ccc(Cl)cc1)c1ccc(OCCN2CCCC2)cc1)c1ccccc1 | 6.41% (active) | -25.4% (active) | 96.3% | 60.6% | 32.1% | 40.4% | 22.4% | 79.2% | 32.4% | 76.9% | 88% | 59.3% | 69.3% | 66.2% | 93.5% | 87.9% | 61.6% | 79.7% | 36.9% | 42.8%
